Experimental data taken from PubChem BioAssay AID1159580 (chemical genetic matrix, 2015).
Values joined by “and” are separate entries in the source; they are usually repeats but may differ in a detail not shown here. Identical values can stand only once. Hit rate of the full screen: of about 5,500 compounds, about 2,000 (36%) were called active. Another 18% or so got no clear call; they are omitted. Rule as the data show it: active = normalized growth mostly below about 0.91 (no sharp cut-off); inconclusive = no clear call, values can overlap the other calls; inactive = mostly above about 0.92. Some of the results follow.

Assay: chemical genetic growth profiling, strain panel (AID 1159580);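 also: tested at 20 µM; growth read once vehicle control cultures reached saturation at 30 °C; 1 = growth at the plate median or of vehicle wells; lower values mean less growth of the strain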
Conditions: growth OD

Measured: normalized growth

O=c1n(CCCN2CCN(c3cccc(Cl)c3)CC2)nc2ccccn12
inactive: S. cerevisiae deletion strains, locus YJR066W, strain TOR1, hits give low values 0.943 | S. cerevisiae deletion strains, locus YJR075W, strain HOC1, hits give low values 0.94 and 0.981 | S. cerevisiae deletion strains, locus YKL009W, strain mrt4, hits give low values 0.967 | S. cerevisiae deletion strains, locus YKL068W, hits give low values 0.989 | S. cerevisiae deletion strains, locus YKL085W, strain MDH1 (second series), hits give low values 0.992 | S. cerevisiae deletion strains, locus YKL085W, strain MDH1, hits give low values 0.992 | S. cerevisiae deletion strains, locus YKL160W, strain elf1, hits give low values 0.986 | S. cerevisiae deletion strains, locus YKL190W, strain CNB1, hits give low values 0.986 | S. cerevisiae deletion strains, locus YKR001C, strain vps1, hits give low values 0.972 | S. cerevisiae deletion strains, locus YKR026C, strain gcn3, hits give low values 0.984 | S. cerevisiae deletion strains, locus YKR091W, strain srl3, hits give low values 0.993 | S. cerevisiae deletion strains, locus YLL001W, strain dnm1, hits give low values 0.986 | S. cerevisiae deletion strains, locus YLL026W, hits give low values 0.986 | S. cerevisiae deletion strains, locus YLL041C, strain sdh2, hits give low values 0.994 | S. cerevisiae deletion strains, locus YLR027C, strain aat2, hits give low values 0.979 | S. cerevisiae deletion strains, locus YLR039C, strain RIC1, hits give low values 0.975 | S. cerevisiae deletion strains, locus YLR058C, strain SHM2, hits give low values 0.964 | S. cerevisiae deletion strains, locus YLR102C, strain apc9, hits give low values 0.993 | S. cerevisiae deletion strains, locus YLR113W, strain HOG1, hits give low values 1 | S. cerevisiae deletion strains, locus YLR221C, strain rsa3, hits give low values 0.985 | S. cerevisiae deletion strains, locus YLR258W, strain gsy2, hits give low values 0.99 | S. cerevisiae deletion strains, locus YLR262C, strain YPT6 (second series), hits give low values 0.965 | S. cerevisiae deletion strains, locus YLR262C, strain YPT6, hits give low values 0.948 | S. cerevisiae deletion strains, locus YLR268W, strain sec22, hits give low values 0.98 | S. cerevisiae deletion strains, locus YLR320W, strain mms22, hits give low values 0.966 | S. cerevisiae deletion strains, locus YLR330W, strain CHS5, hits give low values 0.989 | S. cerevisiae deletion strains, locus YLR342W, strain FKS1 (second series), hits give low values 1.04 | S. cerevisiae deletion strains, locus YLR342W, strain FKS1, hits give low values 0.983 | S. cerevisiae deletion strains, locus YLR357W, strain rsc2, hits give low values 0.932 | S. cerevisiae deletion strains, locus YLR370C, strain arc18, hits give low values 0.982 | S. cerevisiae deletion strains, locus YLR371W, strain rom2, hits give low values 0.994 | S. cerevisiae deletion strains, locus YLR384C, strain iki3, hits give low values 0.983 | S. cerevisiae deletion strains, locus YLR418C, strain cdc73, hits give low values 1 | S. cerevisiae deletion strains, locus YML016C, strain PPZ1, hits give low values 0.98 | S. cerevisiae deletion strains, locus YML032C, strain rad52, hits give low values 0.979 | S. cerevisiae deletion strains, locus YML120C, strain ndi1, hits give low values 0.977 | S. cerevisiae deletion strains, locus YML124C, strain tub3, hits give low values 0.989 | S. cerevisiae deletion strains, locus YMR058W, strain fet3, hits give low values 0.976 | S. cerevisiae deletion strains, locus YMR078C, strain ctf18, hits give low values 0.995 | S. cerevisiae deletion strains, locus YMR125W, strain sto1, hits give low values 0.969 | S. cerevisiae deletion strains, locus YMR129W, hits give low values 0.984 | S. cerevisiae deletion strains, locus YMR205C, strain PFK2, hits give low values 0.964 | S. cerevisiae deletion strains, locus YMR223W, strain ubp8, hits give low values 1.01 | S. cerevisiae deletion strains, locus YMR231W, strain pep5, hits give low values 0.989 | S. cerevisiae deletion strains, locus YMR263W, strain SAP30, hits give low values 0.983 | S. cerevisiae deletion strains, locus YMR307W, strain GAS1, hits give low values 1.08 and 1.01 | S. cerevisiae deletion strains, locus YNL067W, strain RPL9B, hits give low values 0.969 | S. cerevisiae deletion strains, locus YNL071W, strain lat1, hits give low values 0.963 | S. cerevisiae deletion strains, locus YNL153C, strain GIM3, hits give low values 0.945 | S. cerevisiae deletion strains, locus YNL175C, strain NOP13, hits give low values 0.999 | S. cerevisiae deletion strains, locus YNL183C, strain NPR1, hits give low values 0.943 | S. cerevisiae deletion strains, locus YNL197C, strain WHI3, hits give low values 1 | S. cerevisiae deletion strains, locus YNL209W, strain ssb2, hits give low values 0.989 | S. cerevisiae deletion strains, locus YNL224C, strain SQS1, hits give low values 0.998 | S. cerevisiae deletion strains, locus YNL233W, strain BNI4, hits give low values 0.956 | S. cerevisiae deletion strains, locus YNL248C, strain rpa49, hits give low values 0.976 | S. cerevisiae deletion strains, locus YNL250W, strain rad50, hits give low values 0.973 | S. cerevisiae deletion strains, locus YNL271C, strain bni1, hits give low values 0.986 | S. cerevisiae deletion strains, locus YNL298W, strain CLA4, hits give low values 0.999 | S. cerevisiae deletion strains, locus YNL307C, strain MCK1, hits give low values 0.993 | S. cerevisiae deletion strains, locus YNL322C, strain KRE1 (second series), hits give low values 0.964 | S. cerevisiae deletion strains, locus YNL322C, strain KRE1, hits give low values 0.997 | S. cerevisiae deletion strains, locus YNR049C, strain mso1, hits give low values 0.979 | S. cerevisiae deletion strains, locus YNR052C, strain pop2, hits give low values 0.992 | S. cerevisiae deletion strains, locus YOL006C, strain TOP1, hits give low values 0.781 | S. cerevisiae deletion strains, locus YOL012C, strain htz1 1.02 | S. cerevisiae deletion strains, locus YOL147C, strain pex11, hits give low values 0.992 | S. cerevisiae deletion strains, locus YOR001W, strain rrp6, hits give low values 0.991 | S. cerevisiae deletion strains, locus YOR061W, strain CKA2, hits give low values 0.965 | S. cerevisiae deletion strains, locus YOR069W, strain VPS5, hits give low values 0.987 | S. cerevisiae deletion strains, locus YOR070C, strain gyp1, hits give low values 0.974 | S. cerevisiae deletion strains, locus YOR080W, strain dia2, hits give low values 0.975 | S. cerevisiae deletion strains, locus YOR083W, strain WHI5 (second series), hits give low values 1.02 | S. cerevisiae deletion strains, locus YOR083W, strain WHI5, hits give low values 0.984 | S. cerevisiae deletion strains, locus YOR106W, strain vam3, hits give low values 0.977 | S. cerevisiae deletion strains, locus YOR136W, strain idh2, hits give low values 0.983 | S. cerevisiae deletion strains, locus YOR144C, strain elg1, hits give low values 0.996 | S. cerevisiae deletion strains, locus YOR184W, strain ser1, hits give low values 0.992 | S. cerevisiae deletion strains, locus YOR231W, strain MKK1, hits give low values 1 | S. cerevisiae deletion strains, locus YOR265W, strain rbl2, hits give low values 0.969 | S. cerevisiae deletion strains, locus YOR270C, strain vph1, hits give low values 0.902 | S. cerevisiae deletion strains, locus YOR290C, strain snf2, hits give low values 0.939 | S. cerevisiae deletion strains, locus YOR316C, strain cot1, hits give low values 0.99 | S. cerevisiae deletion strains, locus YPL051W, strain arl3, hits give low values 0.982 | S. cerevisiae deletion strains, locus YPL078C, strain atp4, hits give low values 0.975 | S. cerevisiae deletion strains, locus YPL106C, strain sse1, hits give low values 0.971 | S. cerevisiae deletion strains, locus YPL240C, strain hsp82, hits give low values 0.984 | S. cerevisiae deletion strains, locus YPL241C, strain CIN2, hits give low values 0.997 | S. cerevisiae deletion strains, locus YPL256C, strain CLN2, hits give low values 1.01 | S. cerevisiae deletion strains, locus YPR119W, strain clb2, hits give low values 0.99 | S. cerevisiae deletion strains, locus YPR141C, strain kar3, hits give low values 0.984 | S. cerevisiae deletion strains, locus YPR163C, strain tif3, hits give low values 0.991 | S. cerevisiae deletion strains, locus YPR167C, strain met16, hits give low values 1 | S. cerevisiae deletion strains, strain wtn01, hits give low values 1.03 | S. cerevisiae strains, strain wild type, hits give low values 0.979
